In PubChem BioAssay AID1159580 (chemical genetic matrix, 2015):
Where “and” joins values, the source holds several entries; their conditions need not be identical. Equal entries are not always repeated. Among all 5,500 compounds or so, about 2,000 (36%) were called active. Inconclusive results (about 18%) are left out. Rule as the data show it: active = normalized growth mostly below about 0.91 (no sharp cut-off); inconclusive = no clear call, values can overlap the other calls; inactive = mostly above about 0.92. The list shows a part of the results.

Assay: chemical genetic growth profiling, strain panel (AID 1159580);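 also: tested at 20 µM; growth read once vehicle control cultures reached saturation at 30 °C; 1 = growth at the plate median or of vehicle wells; lower values mean less growth of the strain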
Settings: S. cerevisiae deletion strains, growth OD

Measured: normalized growth

CCCCCCCCCCCCCCCC(=O)OC/C=C(C)/C=C/C=C(C)/C=C/C1=C(C)CCCC1(C)C
inactive: locus YAL013W, strain DEP1, active compounds read low 0.994 | locus YAL021C, strain ccr4, active compounds read low 1.04 | locus YAL026C, strain drs2, active compounds read low 1.02 | locus YAL030W, strain snc1, active compounds read low 1.03 | locus YBL061C, strain skt5, active compounds read low 1.02 | locus YBR009C, strain hhf1, active compounds read low 0.995 | locus YBR021W, strain FUR4, active compounds read low 0.977 | locus YBR023C, strain chs3, active compounds read low 1 | locus YBR171W, strain sec66, active compounds read low 1.02 | locus YBR229C, strain ROT2, active compounds read low 0.992 | locus YBR231C, strain swc5, active compounds read low 0.931 | locus YBR279W, strain paf1, active compounds read low 1.01 | locus YCL011C, strain gbp2, active compounds read low 1 | locus YCL016C, strain dcc1, active compounds read low 1 | locus YCL029C, strain bik1, active compounds read low 0.999 | locus YCL069W, strain vba3, active compounds read low 1.01 | locus YCR088W, strain abp1, active compounds read low 1.02 | locus YDL005C, strain med2, active compounds read low 1.03 | locus YDL035C, strain GPR1, active compounds read low 0.978 | locus YDL040C, strain nat1, active compounds read low 1.01 | locus YDL074C, strain BRE1, active compounds read low 1 | locus YDL101C, strain DUN1, active compounds read low 0.993 | locus YDL185W, strain tfp1, active compounds read low 0.992 | locus YDL192W, strain arf1, active compounds read low 0.994 | locus YDR001C, strain nth1, active compounds read low 1.02 | locus YDR069C, strain doa4, active compounds read low 1 | locus YDR101C, strain arx1, active compounds read low 1.02 | locus YDR137W, strain rgp1, active compounds read low 1.03 | locus YDR150W, strain NUM1, active compounds read low 1 | locus YDR159W, strain sac3, active compounds read low 0.963 | locus YDR162C, strain NBP2, active compounds read low 0.973 | locus YDR195W, strain ref2 1.04 | locus YDR297W, strain sur2, active compounds read low 1.03 | locus YDR318W, strain mcm21, active compounds read low 0.999 | locus YDR334W, strain swr1, active compounds read low 1.03 | locus YDR335W, strain msn5, active compounds read low 1.04 | locus YDR388W, active compounds read low 1.02 | locus YDR392W, strain spt3, active compounds read low 1.05 | locus YDR502C, strain sam2, active compounds read low 0.994 | locus YEL003W, strain gim4, active compounds read low 1.01 | locus YEL037C, strain rad23, active compounds read low 1.02 | locus YEL061C, strain CIN8 (second series), active compounds read low 1.02 | locus YEL061C, strain CIN8, active compounds read low 0.993 | locus YER015W, strain faa2, active compounds read low 1.02 | locus YER016W, strain bim1, active compounds read low 1.02 | locus YER110C, active compounds read low 0.985 | locus YER111C, strain swi4, active compounds read low 1.02 | locus YER155C, strain BEM2 (second series), active compounds read low 1.03 | locus YER155C, strain BEM2, active compounds read low 0.998 | locus YER167W, strain BCK2, active compounds read low 0.989 | locus YFR010W, strain ubp6, active compounds read low 1.03 | locus YGL078C, strain dbp3, active compounds read low 0.993 | locus YGL086W, strain mad1, active compounds read low 1.01 | locus YGL167C, strain pmr1, active compounds read low 1.02 | locus YGL173C, strain kem1, active compounds read low 1.01 | locus YGL227W, strain vid30, active compounds read low 1.01 | locus YGL240W, strain doc1, active compounds read low 1.03 | locus YGL248W, strain PDE1, active compounds read low 1 | locus YGL253W, strain hxk2, active compounds read low 0.976 | locus YGR135W, strain pre9, active compounds read low 0.929 | locus YGR252W, strain gcn5, active compounds read low 1.04 | locus YHR013C, strain ard1, active compounds read low 1.05 | locus YHR027C, strain rpn1, active compounds read low 0.969 | locus YHR030C, strain SLT2, active compounds read low 0.995 and 0.963 | locus YHR079C, strain IRE1 (second series), active compounds read low 1.01 | locus YHR079C, strain IRE1, active compounds read low 0.925 | locus YHR094C, strain hxt1, active compounds read low 0.983 | locus YHR129C, strain ARP1, active compounds read low 0.999 | locus YHR142W, strain chs7, active compounds read low 1.01 | locus YHR200W, strain rpn10, active compounds read low 0.998 | locus YIL066C, strain RNR3, active compounds read low 0.987 | locus YIL073C, strain SPO22, active compounds read low 0.879 | locus YIL125W, strain kgd1, active compounds read low 0.992 | locus YIR030C, strain dcg1, active compounds read low 0.989 | locus YJL092W, strain hpr5, active compounds read low 1.02 | locus YJL095W, strain BCK1 (second series), active compounds read low 1.03 | locus YJL095W, strain BCK1, active compounds read low 0.995 and 0.989 | locus YJL115W, strain asf1, active compounds read low 1.02 | locus YJL129C, strain trk1, active compounds read low 1.04 | locus YJL134W, strain LCB3, active compounds read low 0.991 | locus YJL154C, strain vps35, active compounds read low 1.02 | locus YJL164C, strain tpk1, active compounds read low 0.996 | locus YJL166W, strain qcr8, active compounds read low 1.04 | locus YJL168C, strain set2, active compounds read low 0.994 | locus YJL187C, strain SWE1 (second series), active compounds read low 1.01 | locus YJL187C, strain SWE1, active compounds read low 1.03 | locus YJR043C, strain POL32, active compounds read low 0.995 | locus YJR066W, strain TOR1, active compounds read low 0.901 | locus YKL009W, strain mrt4, active compounds read low 0.993 | locus YKL068W, active compounds read low 0.985 | locus YKL085W, strain MDH1 (second series), active compounds read low 0.985 | locus YKL085W, strain MDH1, active compounds read low 0.985 | locus YKL160W, strain elf1, active compounds read low 1.02 | locus YKL190W, strain CNB1, active compounds read low 0.998 | locus YKR001C, strain vps1, active compounds read low 0.991 | locus YKR026C, strain gcn3, active compounds read low 1.03 | locus YKR091W, strain srl3, active compounds read low 1.01 | locus YLL001W, strain dnm1, active compounds read low 1.01 | locus YLL026W, active compounds read low 0.975 | locus YLL041C, strain sdh2, active compounds read low 1.02 | locus YLR027C, strain aat2, active compounds read low 1.01 | locus YLR039C, strain RIC1, active compounds read low 1 | locus YLR058C, strain SHM2, active compounds read low 0.988 | locus YLR102C, strain apc9, active compounds read low 0.993 | locus YLR113W, strain HOG1, active compounds read low 0.99 | locus YLR221C, strain rsa3, active compounds read low 0.98 | locus YLR258W, strain gsy2, active compounds read low 1 | locus YLR262C, strain YPT6 (second series), active compounds read low 1.01 | locus YLR262C, strain YPT6, active compounds read low 1.04 | locus YLR268W, strain sec22, active compounds read low 0.996 | locus YLR320W, strain mms22, active compounds read low 1 | locus YLR330W, strain CHS5, active compounds read low 0.993 | locus YLR342W, strain FKS1 (second series), active compounds read low 0.993 | locus YLR342W, strain FKS1, active compounds read low 1.02 | locus YLR357W, strain rsc2, active compounds read low 0.994 | locus YLR370C, strain arc18, active compounds read low 1.02 | locus YLR371W, strain rom2, active compounds read low 1 | locus YLR384C, strain iki3, active compounds read low 1.02 | locus YLR418C, strain cdc73, active compounds read low 0.922 | locus YML016C, strain PPZ1, active compounds read low 0.994 | locus YML032C, strain rad52, active compounds read low 1.01 | locus YML120C, strain ndi1, active compounds read low 1.05 | locus YML124C, strain tub3, active compounds read low 0.993 | locus YMR058W, strain fet3, active compounds read low 0.999 | locus YMR078C, strain ctf18, active compounds read low 0.996 | locus YMR125W, strain sto1, active compounds read low 1.01 | locus YMR129W, active compounds read low 1.01 | locus YMR205C, strain PFK2, active compounds read low 1.01 | locus YMR223W, strain ubp8, active compounds read low 0.959 | locus YMR231W, strain pep5, active compounds read low 1.02 | locus YMR263W, strain SAP30, active compounds read low 1 | locus YMR307W, strain GAS1, active compounds read low 1 | locus YNL067W, strain RPL9B, active compounds read low 1.02 | locus YNL071W, strain lat1, active compounds read low 0.97 | locus YNL153C, strain GIM3, active compounds read low 1.04 | locus YNL183C, strain NPR1, active compounds read low 0.967 | locus YNL209W, strain ssb2, active compounds read low 0.991 | locus YNL233W, strain BNI4, active compounds read low 0.994 | locus YNL248C, strain rpa49, active compounds read low 1.05 | locus YNL250W, strain rad50, active compounds read low 1.01 | locus YNL271C, strain bni1, active compounds read low 0.995 | locus YNL298W, strain CLA4, active compounds read low 1 | locus YNL307C, strain MCK1, active compounds read low 0.989 | locus YNL322C, strain KRE1 (second series), active compounds read low 1.04 | locus YNR049C, strain mso1, active compounds read low 1.02 | locus YNR052C, strain pop2, active compounds read low 0.998 | locus YOL012C, strain htz1 0.785 | locus YOL147C, strain pex11, active compounds read low 0.991 | locus YOR001W, strain rrp6, active compounds read low 1.05 | locus YOR061W, strain CKA2, active compounds read low 0.99 | locus YOR069W, strain VPS5, active compounds read low 0.992 | locus YOR070C, strain gyp1, active compounds read low 1.01 | locus YOR080W, strain dia2, active compounds read low 1.02 | locus YOR083W, strain WHI5, active compounds read low 0.984 | locus YOR106W, strain vam3, active compounds read low 0.962 | locus YOR136W, strain idh2, active compounds read low 1 | locus YOR144C, strain elg1, active compounds read low 0.99 | locus YOR184W, strain ser1, active compounds read low 0.991 | locus YOR231W, strain MKK1, active compounds read low 0.974 | locus YOR265W, strain rbl2, active compounds read low 1.02 | locus YOR270C, strain vph1, active compounds read low 1.05 | locus YOR290C, strain snf2, active compounds read low 1.03 | locus YOR316C, strain cot1, active compounds read low 0.992 | locus YPL051W, strain arl3, active compounds read low 1.02 | locus YPL078C, strain atp4, active compounds read low 1.01 | locus YPL106C, strain sse1, active compounds read low 1.07 | locus YPL240C, strain hsp82, active compounds read low 1.01 | locus YPL256C, strain CLN2, active compounds read low 0.916 | locus YPR119W, strain clb2, active compounds read low 0.998 | locus YPR141C, strain kar3, active compounds read low 0.983 | locus YPR163C, strain tif3, active compounds read low 1 | locus YPR167C, strain met16, active compounds read low 0.992 | strain wtn01, active compounds read low 0.972
